The source of these data is article PMC11062922 (Nature Chemical Biology, 2023).

Like-named read-outs stand apart in the source and are kept apart here.

Holding throughout (design): species or system human, MV4-11 + K-562 + COLO205 + SK-N-BE2 + OVCAR-8
One assay relates to CDKL5. To be noted: read-out: apparent Kd, n = 1.
The test system of a further assay is FLT3. Conditions: read-out: apparent Kd, n = 1.
In another assay the test system is LATS1. To be noted: read-out: apparent Kd, n = 1.
The test system of a further assay is MYLK3. To be noted: read-out: apparent Kd, n = 1.
The test system of another assay is PRKD2. To be noted: read-out: apparent Kd, n = 1.
For another assay, the system named is PRKD3. Conditions: read-out: apparent Kd, n = 1.
In another assay the test system is PLK4. Conditions: read-out: apparent Kd, n = 1.
For another assay, the system named is CDK7. Conditions: read-out: apparent Kd, n = 1.
The test system of a further assay is ERCC2. Conditions: read-out: apparent Kd, n = 1.
Another assay deals with MARK4. Conditions: read-out: apparent Kd; compound concentrations:100 nM and 1000 nM (sheet 'Samples'); n = 1.
The subject of the next assay is PRKAA1. Conditions: read-out: apparent Kd; compound concentrations:100 nM and 1000 nM (sheet 'Samples'); n = 1.
A further assay deals with FER. To be noted: read-out: apparent Kd; compound concentrations: 100 nM and 1000 nM (sheet 'Samples'), CATDS: 5.24891250459407E-2; n = 1.
The subject of a further assay is PTK2B. To be noted: read-out: apparent Kd, compound concentrations: 100 nM and 1000 nM (sheet 'Samples'), n = 1.
The next assay deals with PTK2. Conditions: read-out: apparent Kd, compound concentrations: 100 nM and 1000 nM (sheet 'Samples'), n = 1.
The test system of a further assay is RPS6KA6. To be noted: read-out: apparent Kd; compound concentrations: 100 nM and 1000 nM (sheet 'Samples'), CATDS: 5.0913712031047997E-2; n = 1.
The next assay has as its system DYRK1A. Conditions: read-out: apparent Kd, n = 1.
A further assay has as its system PRKCD. Conditions: read-out: apparent Kd, n = 1.
The test system of another assay is STK10. Conditions: read-out: apparent Kd; compound concentrations:100 nM and 1000 nM (sheet 'Samples'); n = 1.
A further assay concerns PIP4K2C. To be noted: read-out: apparent Kd; compound concentrations: 100 nM and 1000 nM (sheet 'Samples'), CATDS: 1.6714878320236801E-2; n = 1.
The subject of a further assay is PRKCQ. To be noted: read-out: apparent Kd, n = 1.
Where [1] appears, read: compound concentrations:100 nM and 1000 nM (sheet 'Samples').

On to `NS(=O)(=O)c1ccc(NC=C2C(=O)Nc3ccc4ncsc4c32)cc1` [GW589933X], for which the potency estimated from few doses is 0.0524 µM with CDKL5 (compound concentrations: 100 nM and 1000 nM (sheet 'Samples'), CATDS: 7.9596409580243901E-2); 0.581 µM with FLT3 (compound concentrations: 100 nM and 1000 nM (sheet 'Samples'), CATDS: 2.3969492803236899E-2); 1.02 µM in the assay with LATS1 (compound concentrations: 100 nM and 1000 nM (sheet 'Samples'), CATDS: 1.9733333265128199E-2); 0.0237 µM with MYLK3 (compound concentrations: 100 nM and 1000 nM (sheet 'Samples'), CATDS: 0.127483608454634); 1.46 µM in the assay with PRKD2 (compound concentrations: 100 nM and 1000 nM (sheet 'Samples'), CATDS: 1.78038958195245E-2); 1.76 µM in the assay on PRKD3 (compound concentrations: 100 nM and 1000 nM (sheet 'Samples'), CATDS: 1.69814633200863E-2).

On to `COc1cc2ncn(-c3cc(OCc4ccccc4S(C)(=O)=O)c(C#N)s3)c2cc1OC` [GSK319347A], for which the potency estimated from few doses is 1.19 µM with MYLK3 (compound concentrations: 100 nM and 1000 nM (sheet 'Samples'), CATDS: 9.2768404511317695E-2); 1.39 µM with PLK4 (compound concentrations: 100 nM and 1000 nM (sheet 'Samples'), CATDS: 8.6919710650877405E-2).

Take `Cn1cc(C2=C(c3c(S(C)=O)n(C)c4ccccc34)C(=O)NC2=O)c2ccccc21` (centres unmarked) [RO0317379-000]: the potency estimated from few doses with CDKL5 (compound concentrations: 100 nM and 1000 nM (sheet 'Samples'), CATDS: 0.106131192264054) was 1.6 µM.

For `COc1cc[nH]c1/C=C1\C(=O)Nc2ccc(F)c(C#C[C@@H](O)[C@@H](N)[C@@H](C)O)c21` [RO0283120-000], the potency estimated from few doses with CDK7 (setting [1]) was 0.445 µM; with CDKL5 (setting [1]), 0.0324 µM; with ERCC2 (setting [1]), 0.785 µM; in the assay with FLT3 (setting [1]), 0.0593 µM; in the assay with LATS1 (setting [1]) it was 0.125 µM; in the assay with MARK4 it was 0.703 µM. Besides, the potency estimated from few doses in the assay with MYLK3 (setting [1]) is 0.827 µM; in the assay with PRKAA1 it was 1.04 µM; in the assay with PRKD2 (setting [1]), 0.278 µM; with PRKD3 (setting [1]), 0.236 µM.

Consider `Cn1cc(C2=C(c3ccc(OC[C@@H](O)CO)cc3)C(=O)NC2=O)c2ccccc21` [RO3208546-000], for which the potency estimated from few doses with CDK7 (compound concentrations: 100 nM and 1000 nM (sheet 'Samples'), CATDS: 4.6127698813653598E-2) is 0.768 µM; in the assay on ERCC2 (compound concentrations: 100 nM and 1000 nM (sheet 'Samples'), CATDS: 5.3996089618989399E-2) it was 0.559 µM; in the assay on FER, 0.59 µM; with PTK2B (CATDS: 4.1151087302781601E-2), 0.996 µM; with PTK2 (CATDS: 4.2596941934388698E-2), 0.918 µM; in the assay on RPS6KA6, 0.626 µM.

`CCn1c(-c2nonc2N)nc2cncc(C(=O)N3CC[C@H](N)C3)c21.Cl` [SB-772077-B]: the potency estimated from few doses with DYRK1A (setting [1]) was 1.52 µM; with PRKCD (setting [1]), 0.843 µM.

Take `CC(C)(CO)CNC(=O)c1ccc2c(c1)/C(=N/Nc1ccc(S(N)(=O)=O)cc1)C(=O)N2` [GW301784X]: in the assay on CDKL5 (setting [1]), the potency estimated from few doses is 0.172 µM.

Consider `Nc1nccc(-c2ccc3c(N)n[nH]c3c2)n1` [GSK1034945A], for which the potency estimated from few doses is 0.117 µM in the assay with DYRK1A (setting [1]); 1.79 µM with MARK4; 0.0655 µM in the assay with MYLK3 (setting [1]); 2.03 µM in the assay with PRKD2 (setting [1]); 1.12 µM in the assay on STK10.

Turning to `NS(=O)(=O)c1ccc(N/N=C2\C(=O)Nc3ccc4ncccc4c32)cc1` [GW305178X], the potency estimated from few doses in the assay on CDKL5 (compound concentrations: 100 nM and 1000 nM (sheet 'Samples'), CATDS: 5.21381649539812E-2) was 0.867 µM.

Consider `Cl.Cl.NCC(NC(=O)c1cc(-c2ccnc3[nH]ccc23)cs1)c1ccccc1.NCC(NC(=O)c1cc(-c2ccnc3[nH]ccc23)cs1)c1ccccc1` (centres unmarked) [GSK1229959A], for which the potency estimated from few doses is 0.349 µM with CDK7 (compound concentrations: 100 nM and 1000 nM (sheet 'Samples'), CATDS: 2.3944449367716902E-2); 0.0332 µM in the assay on CDKL5 (compound concentrations: 100 nM and 1000 nM (sheet 'Samples'), CATDS: 5.0422739373742101E-2); 1.2 µM in the assay with DYRK1A (compound concentrations: 100 nM and 1000 nM (sheet 'Samples'), CATDS: 1.8409243102770301E-2); 0.649 µM with ERCC2 (compound concentrations: 100 nM and 1000 nM (sheet 'Samples'), CATDS: 2.07815599628208E-2); 0.382 µM with MYLK3 (compound concentrations: 100 nM and 1000 nM (sheet 'Samples'), CATDS: 2.3428006567825201E-2); 2.23 µM in the assay with PIP4K2C. The potency estimated from few doses was 0.38 µM in the assay on PRKCD (compound concentrations: 100 nM and 1000 nM (sheet 'Samples'), CATDS: 2.3457230282112398E-2); 1.03 µM in the assay on PRKCQ (compound concentrations: 100 nM and 1000 nM (sheet 'Samples'), CATDS: 1.8945184174552199E-2); 0.828 µM in the assay on PTK2B (CATDS: 1.9759894186564299E-2).

Regarding `Cl.Cl.NC[C@H](CC1CCCCC1)NC(=O)c1ccc(-c2ccnc3[nH]ccc23)s1.NC[C@H](CC1CCCCC1)NC(=O)c1ccc(-c2ccnc3[nH]ccc23)s1` [GSK1581428A], the potency estimated from few doses is 1.12 µM in the assay with LATS1 (setting [1]) and 0.719 µM in the assay with PRKCD (setting [1]).

For `CCC(CC)(CC)n1cnc2c(N)ncnc21` [SKF-97620], the potency estimated from few doses in the assay with PTK2 (CATDS: 2.8719302746770599E-2) was 1.14 µM.

As for `CCn1c(-c2nonc2N)nc2cncc(Br)c21` [SB-738004], the potency estimated from few doses in the assay on DYRK1A (setting [1]) was 0.717 µM; in the assay on FLT3 (setting [1]) it was 1.19 µM; with PRKCD (setting [1]), 0.649 µM; with PRKCQ (setting [1]), 2.39 µM.

With `CN[C@H](C#Cc1c(F)ccc2c1/C(=C/c1[nH]ccc1OC)C(=O)N2)CO.Cl` [RO0283049-001], the potency estimated from few doses was 0.0178 µM in the assay with CDKL5 (compound concentrations: 100 nM and 1000 nM (sheet 'Samples'), CATDS: 0.200980885548627); 0.0313 µM in the assay on FLT3 (compound concentrations: 100 nM and 1000 nM (sheet 'Samples'), CATDS: 0.132856529197414); 0.134 µM with LATS1 (compound concentrations: 100 nM and 1000 nM (sheet 'Samples'), CATDS: 5.43155260129227E-2); 0.504 µM in the assay with MYLK3 (compound concentrations: 100 nM and 1000 nM (sheet 'Samples'), CATDS: 2.9648763968158898E-2).

Turning to `Cc1cc(NC(=O)c2cccc(NC(=O)/C=C/CN(C)C)c2)ccc1Nc1nccc(-c2cccnc2)n1` [JNK-IN-7], in the assay on CDKL5 (setting [1]), the potency estimated from few doses was 0.958 µM.

Consider `O=C1N=C(NCCc2cccs2)S/C1=C\c1ccc2ncccc2c1` [RO4508348-000], for which the potency estimated from few doses in the assay on DYRK1A (compound concentrations: 100 nM and 1000 nM (sheet 'Samples'), CATDS: 0.139481417923777) was 0.734 µM; in the assay on FLT3 (compound concentrations: 100 nM and 1000 nM (sheet 'Samples'), CATDS: 0.15045749947439399), 0.638 µM.

`O=C(Nc1n[nH]c2nc(-c3ccccc3O)ccc12)C1CC1` [SB-711880]: the potency estimated from few doses is 1.45 µM in the assay with CDKL5 (setting [1]); 1.03 µM in the assay with LATS1 (setting [1]); 1.68 µM in the assay on MARK4; 0.219 µM in the assay with MYLK3 (setting [1]); 0.867 µM in the assay on PLK4 (setting [1]); 0.712 µM with PRKD2 (setting [1]). Besides, the potency estimated from few doses in the assay on PRKD3 (setting [1]) is 0.57 µM; in the assay on STK10, 1.2 µM.
